# Results filed as inconclusive are left out. Entries that show only a call come without a potency. Calls of active or inactive are those of the source. Calls come from the whole dose curve; as a rule, active = well fitted curve in the direction sought with a large enough effect; inconclusive = small, poorly fitted or top-dose-only effect, or another doubt; inactive = no such curve, though single readings can be large; an effect the other way counts as inactive or inconclusive. Numbered stars: 1 amine (or outer) side, 2 acyl side, 3 side chain; on linkers, the order of the positions; unused ones are H or OH. Square brackets hold non-standard residues; d marks the D form. Peptide text beside a SMILES is read from it. * marks the point of attachment. X1 = CCCCCCCCCC(=O)[C@H](C(=O)[*:2])[C@@H]1CNC(=O)[C@@H](N[*:1])CS1; Octanoyl = CCCCCCCC(=O)*
# How the values were obtained:
# [1] = HEK-293 Cancer Cell Toxicity qHTS against the NCATS CANVASS Library (AID 1347355); note: nearly all actives have a fitted effect of over 65% in size; note: potency is the fitted concentration of half-maximal effect; for outcome: series mostly up to about 46 µM
# How it was run: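 Luminescent ATP read-out (CellTiter-Glo, 15min at room temperature) measures survival after cells face an 11-point compound series for 72 hours at 37 degrees C/5% CO2.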
# [2] = HPAF-II 18hr Apoptosis Induction qHTS against the NCATS CANVASS Library (AID 1347360)
# How it was run: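 Caspase-3/7 activation was measured with luminescent Caspase-Glo 3/7 reagent (15 min, RT) in HPAF-II cancer cells (500 cells/well). Before detection, cells had been treated for 18 h at 37 C with compounds (11 points).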
# [3] = SDT Cancer Cell Toxicity qHTS against the NCATS CANVASS Library (AID 1347365); note: nearly all actives have a fitted effect of over 60% in size; note: potency is the fitted concentration of half-maximal effect
# How it was run: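 qHTS, SDT dog glioma line, 500 cells/well; cpds 11 pts; 72 hr, 37C, 5% CO2; CellTiterGlo ATP luminescence.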
# [4] = G06 Cancer Cell Toxicity qHTS against the NCATS CANVASS Library (AID 1347368); note: nearly all actives have a fitted effect of over 60% in size; note: potency is the fitted concentration of half-maximal effect; for activity change, negative = cytotoxic: series mostly up to about 46 µM
# How it was run: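 Dog G06 glioma line, 500 cells/well; cpds pin-transferred, 11-pt; 72 hr, 37C/5% CO2; CellTiterGlo luminescence (ATP) endpoint.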
# [5] = qHTS for activators of Nrf2/ARE signaling pathway screened against the NCATS CANVASS Library (AID 1347391); note: nearly all actives have a fitted effect of over 60% in size; note: potency is the fitted concentration of half-maximal effect
# How it was run: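 Plate ARE-bla HepG2 cells at 2000/well and let them settle 5 h. Pin-transfer compounds in DMSO, incubate 16 h at 37C. Load CCF4 for 2 h at room temperature and read blue/green fluorescence.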
# [6] = Redox Reaction Profiling qHTS: Assay Interference Panel against the NCATS CANVASS Library (AID 1347401)
# How it was run: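 Compounds in 11-point series incubated with 5 uM resazurin and 200 uM DTT in 50 mM HEPES pH 7.3, 50 mM NaCl. Resorufin fluorescence (Ex 525/Em 598) read before and after 15 min in the dark.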
# [7] = qHTS for Hypoxia signaling pathway (HIF-1) antagonists against the NCATS CANVASS Library (AID 1347374); note: nearly all actives have a fitted effect of over 60% in size; note: potency is the fitted concentration of half-maximal effect
# How it was run: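 HRE-bla ME-180 cells in medium with 0.5% dialyzed FBS received compounds (11-point series) plus CoCl2 (60 uM addition stock) for 17 hrs at 37C. Beta-lactamase activity read with CCF4 (405 nm ex, 460/530 nm em); CellTiter-Glo viability measured in same wells.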
# [8] = qHTS for Antimalaria activity screened against the NCATS CANVASS Library (AID 1347380); note: nearly all actives have a fitted effect of over 40% in size; note: potency is the fitted concentration of half-maximal effect
# How it was run: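 Dd2 strain, infected erythrocytes 2.5% Hct final / 0.3% parasitemia. 11-pt qHTS titration, 72 h, 37C, 5% O2, 5% CO2. Lysis buffer + SYBR Green, 18 h, fluorescence 485/535 nm.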
# [9] = qHTS for inhibitors of ER calcium dysfunction: SERCaMP assay screened against the NCATS CANVASS Library (AID 1347393); note: nearly all actives have a fitted effect of over 40% in size; note: potency is the fitted concentration of half-maximal effect
# How it was run: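 SH-SY5Y GLuc-SERCaMP, 1000 cells/well, 4 h attach; cpd 16 h, 37C/5% CO2; thapsigargin (added as 6x 600 nM) 4 h; coelenterazine; luminescence. Reduced reporter release = ER Ca stabilization.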
compound,measurement,setting,value
COc1ccc([C@@H]2c3cc(OC)c(OC)cc3C(=O)[C@H](C)C2C)cc1OC (stereo partly specified),outcome,[1],inactive [at 9.19 µM]
same,caspase activation,[2],1.74% [at 9.19 µM] (inactive)
same,outcome,[3],inactive [at 9.19 µM]
same,"activity change, negative = cytotoxic",[4],9.12% [at 9.19 µM] (inactive)
same,activation,[5],4.51% [at 9.19 µM] (inactive)
same,activation (redox signal),[6],-5.6% [at 11.4 µM] (inactive)
CC(=O)O[C@@H]1C=C2C(=O)OC[C@]2(O)[C@@]2(C)CCCC(C)(C)[C@H]12,Potency,[1],8.33 µM (active)
same,Potency,[3],13.2 µM (active)
same,Potency,[4],10.5 µM (active)
same,Potency,[7],7.47 µM (active)
same,Potency,[8],18.8 nM (active)
same,Potency,[5],inactive
same,Potency,[9],inactive
CCC1=C2CCCN3C(=O)O[C@H]([C@H]1OC(C)=O)[C@H]23,Potency,[1],inactive
same,Potency,[2],inactive
same,Potency,[4],inactive
same,Potency,[7],inactive
same,Potency,[8],5.9 nM (active)
same,Potency,[5],inactive
same,Potency,[9],inactive
same,Potency,[6],inactive
C=C[C@]1(C)CC[C@@H]([C@H](C)C(=O)OCC)O1,Potency,[2],inactive
same,Potency,[7],inactive
same,Potency,[9],inactive
same,Potency,[6],inactive
C=C(C)C(=O)O[C@H]1C[C@H](C)[C@@H](OC(C)=O)CC[C@@]2(C)O[C@@H]2[C@H]2OC(=O)C(COC(C)=O)=C12,Potency,[3],6.62 µM (active)
same,Potency,[4],2.64 µM (active)
same,Potency,[9],0.86 µM (active)
same,Potency,[6],inactive
C/C(=C\[C@H](C)C(=O)CCCC1CC(=O)NC(=O)C1)C(O)[C@@H](C)[C@H](O)C/C=C/CC/C=C/C(=O)O (stereo partly specified),Potency,[1],inactive
same,Potency,[3],inactive
same,Potency,[8],inactive
same,Potency,[5],inactive
same,Potency,[9],inactive
C/C=C/C(=O)[C@@H](C)C1=CC(=O)C2=C(O[C@@]34CC[C@H](O)C(C)(C)[C@@H]3CC[C@H](C)[C@@]4(C)C2)C1=O,Potency,[1],2.96 µM (active)
same,Potency,[4],3.32 µM (active)
same,Potency,[7],2.11 µM (active)
same,Potency,[5],1.86 µM (active)
same,Potency,[6],inactive
CNc1ccc(Cl)cc1C(=O)OC[C@]1(C)[C@H]2CC[C@]3(C)[C@@H](C[C@@H](OC)[C@H](C)[C@H]3C3=C(O)C(=O)OC3O)[C@]2(C)CC[C@H]1O (stereo partly specified),Potency,[1],inactive
same,Potency,[2],inactive
same,Potency,[7],inactive
same,Potency,[8],inactive
same,Potency,[5],inactive
same,Potency,[9],inactive
CCCCCCCCCCCCCCC[C@H](O)C[C@@H](O)C[C@@H](O)C[C@@H](O)C[C@@H](O)C[C@H]1CC=CC(=O)O1,Potency,[1],5.26 µM (active)
same,Potency,[3],2.96 µM (active)
same,Potency,[4],2.64 µM (active)
same,Potency,[8],3750 nM (active)
same,Potency,[5],inactive
same,Potency,[9],inactive
same,Potency,[6],inactive
CCCCCCCCCCCCCCCC(=O)OC/C=C(\C)CCCC(C)CC(C)C(C)C (stereo unspecified),Potency,[1],inactive
same,Potency,[3],inactive
same,Potency,[4],inactive
same,Potency,[7],inactive
same,Potency,[8],1.9 nM (active)
same,Potency,[5],inactive
same,Potency,[9],inactive
same,Potency,[6],inactive
C=C1C[C@@]23C=CC(=O)[C@@](C)(CCC(=O)Nc4c(O)ccc(C(=O)O)c4O)C2C[C@@H]1CC3 (stereo partly specified),Potency,[1],inactive
same,Potency,[2],inactive
same,Potency,[3],inactive
same,Potency,[8],inactive
same,Potency,[5],18.6 µM (active)
same,Potency,[9],inactive
same,Potency,[6],inactive
CCCCCCCC(=O)N[C@@H](CC(C)C)C(=O)N[C@H](C=O)CCC(=O)O (Octanoyl-Leu-Glu-aldehyde),Potency,[3],inactive
same,Potency,[4],inactive
same,Potency,[7],inactive
same,Potency,[5],inactive
same,Potency,[9],inactive
Oc1ccc(/C=C2/c3cc(O)cc(O)c3C(c3ccc(O)cc3)[C@H]2c2cc(O)cc(O)c2)cc1 (stereo partly specified),Potency,[3],inactive
same,Potency,[4],inactive
same,Potency,[8],inactive
same,Potency,[5],inactive
same,Potency,[9],inactive
CCCCCCCCCC(=O)[C@@H]1C(=O)N[C@@H](CC(C)C)C(=O)N[C@H](C)C(=O)N2CCC[C@H]2C(=O)N[C@@H](C(C)C)C(=O)N[C@H]2CS[C@H]1CNC2=O (cyclo(L[dA]PV[X1])),Potency,[2],inactive
same,Potency,[7],inactive
same,Potency,[8],3.3 nM (active)
CC1C(=O)C23CCC1C[C@@]21O[C@H]2C(C)(C)C=CC(=O)[C@@]23COC1=O (stereo partly specified),Potency,[3],inactive
same,Potency,[4],inactive
same,Potency,[5],inactive
same,Potency,[9],inactive
C=C1C[C@@]23C=CC(=O)[C@@](C)(CCC(=O)Nc4c(O)ccc(C(=O)O)c4O)C2C[C@@H]1CC3O (stereo partly specified),Potency,[1],inactive
same,Potency,[2],inactive
same,Potency,[3],inactive
same,Potency,[4],inactive
same,Potency,[8],inactive
same,Potency,[5],inactive
same,Potency,[9],inactive
CC1(C)C=Cc2c(ccc3c2OC[C@@H](c2ccc(O)cc2O)C3)O1,Potency,[2],inactive
same,Potency,[3],inactive
same,Potency,[4],inactive
same,Potency,[9],30.5 µM (active)
same,Potency,[6],inactive

# From PubChem BioAssay (NCATS)
